Test results from PubChem BioAssay (NCI).
About 83,000 compounds went through this panel and 20% of them were active in at least one assay; those are over-represented in the sample as a whole.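 Results are percent growth after 48 hours of single-concentration exposure. 100 means growth as in untreated cells, lower positive values show inhibition; negative values down to -100 show cell death.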 Values without a mark were called inactive. The source made the active and inactive calls. The calls were made as follows: active = growth percent below 10; inactive = the rest.

Experiments:
Assay in all cases: NCI-60 one-dose screen, 48 h (100 = growth as untreated, 0 = no growth, -100 = all killed)
Conditions in all cases: 10 µM unless noted
[1] = system: NCI-H23 lung
[2] = system: NCI-H226 lung
[3] = system: NCI-H322M lung
[4] = system: HOP-62 NSCLC
[5] = system: NCI-H460 lung
[6] = system: HOP-92 NSCLC
[7] = system: NCI-H522 lung
[8] = system: A549/ATCC NSCLC
[9] = system: 786-0 renal
[10] = system: COLO 205 colon

| SMILES | growth [1] | growth [2] | growth [3] | growth [4] | growth [5] | growth [6] | growth [7] | growth [8] | growth [9] | growth [10] |
| --- | --- | --- | --- | --- | --- | --- | --- | --- | --- | --- |
| O=NNc1ccccn1 | 79.4% | 91.1% | 126% | 90.3% | 41.7% | 92.1% | 64.3% | 95.1% | 106% | 95.8% |
| Cc1cc(N(CCCl)CCCl)ccc1C=Nc1cccnc1 | 56.6% | -45.2% (active) | 108% | 60.4% | 26.5% | 44.8% | 87.3% | 67.9% | 63% | 76.7% |
| COc1cccc2c1c(C(=O)c1ccco1)cn2Cc1ccc(F)cc1 | 111% | 96.3% | 115% | 125% | 113% | 63.4% | 76.2% | 112% | 110% | 123% |
| Nc1ccc(-c2nc3cc(F)ccc3[se]2)cc1F | 33.9% | -13.2% (active) | 72.6% | 51.4% | 11.7% | 66% | 64.2% | 39.9% | 101% | 56.2% |
| COc1cc(C=C2c3ccccc3C(=O)c3ccccc32)ccc1OCCCCOc1cc2c(cc1OC)C(=O)N1CCCC1C=N2 (stereo not given) | -52.7% (active) | -66.4% (active) | 13.3% | -62.5% (active) | -77% (active) | -59.4% (active) | -53.1% (active) | -37.8% (active) | -100% (active) | -93.9% (active) |
| C=C1C(=O)O[C@H]2[C@H]1CC/C(COC(=O)C(=O)c1cn(Cc3ccccc3)c3ccccc13)=C\CC[C@@]1(C)O[C@@H]21 | -51.7% (active) | -70.3% (active) | -25.6% (active) | 2.07% (active) | -11.4% (active) | -46.7% (active) | -69% (active) | -42.7% (active) | -75.3% (active) | -52.4% (active) |
| O=P1(NCCCl)OCCCN1CCCl (stereo not given) | 107% | 109% | 106% | 108% | 109% | 97.4% | 99.5% | 121% | 93.5% | 112% |
| CCOC(=O)[C@@H](C)C[C@H](Cc1ccccc1)NC(=O)c1csc([C@@H](C[C@H](C(C)C)N(C)C(=O)[C@@H](NC(=O)[C@H]2CCCCN2C)C(C)(C)CC)OC(C)=O)n1 | 26.9% | -41.7% (active) | 34.4% | 18.8% | -10.1% (active) | 16% | -32.8% (active) | 10.1% | 1.55% (active) | -62.6% (active) |
| Cn1cc(-c2csc(-c3cn(CCCCN4CCCCC4)c4ccccc34)n2)c2cccnc21 | 42.7% | 68.2% | 88.2% | 51.6% | -44.9% (active) | 46.3% | 48% | -47.1% (active) | -85.1% (active) | -73.7% (active) |
| COC(=O)[C@@H](C)C[C@H](Cc1ccccc1)NC(=O)c1nc([C@@H](C[C@H](C(C)C)N(C)C(=O)[C@@H](NC(=O)[C@H]2CCCN2C)C(C)C)OC(C)=O)sc1C | 31.8% | 43.4% | 35.2% | 21.1% | 7.21% (active) | 8.77% (active) | -23.7% (active) | 16.1% | 14.3% | -74.2% (active) |
| CC(=O)OC[C@]1(C)C=C2C(=O)[C@](C)(O)C3(CC3)C(C)=C2[C@H]1OC(=O)N(C)CCN(C)C(=O)OC(C)(C)C | -17.8% (active) | 24.7% | 12.4% | -19.9% (active) | 0.38% (active) | -13.4% (active) | -47% (active) | 4.55% (active) | 0.73% (active) | -66.8% (active) |
| CC(C)(C)N1CC1C#N (stereo not given) | 99.5% | 103% | 96.3% | 105% | 105% | 105% | 96% | 105% | 98.6% | 98.7% |
| COC(=O)[C@@H](C)C[C@H](Cc1ccccc1)NC(=O)c1csc([C@@H](C[C@H](C(C)C)N(C)C(=O)[C@@H](NC(=O)[C@H]2CCCCN2C)c2ccc(F)cc2)OC(C)=O)n1 | 25.6% | 29.4% | 37.4% | 3.87% (active) | 3.62% (active) | 4.81% (active) | -2.85% (active) | 13.9% | 15.7% | -53.8% (active) |
| O=C(N/N=C\c1ccc(N(CCCl)CCCl)cc1Cl)c1cccnc1 | 70.5% | -48.5% (active) | 133% | 72.2% | 7.56% (active) | 74.3% | 116% | 60.4% | 66.9% | 83% |
| CC(C)CCC1(CCCl)C(=O)NC(=O)NC1=O | 99.6% | 96.6% | 101% | 106% | 101% | 91.2% | 104% | 91% | 96.1% | 110% |
| Oc1ccc2c3c1OC1[C@@H](O)CC[C@@]4(O)[C@@H](C2)N(CC2CCC2)CC[C@]314 (stereo not given in full) | 104% | 99.1% | 97.7% | 107% | 115% | 86.8% | 86.3% | 98.9% | 96.6% | 113% |
| ClCCN(CCCl)c1nc(Cl)c(C2CC(c3ccccc3)=NN2c2cc(Cl)cc(Cl)c2)s1 (stereo not given) | 99.7% | 99.6% | 97.8% | 111% | 99.3% | 113% | 97.6% | 94.7% | 100% | 121% |
